Experimental findings from PubChem BioAssay (NCATS) are described below.

The nature of assay [1]: AP1 Signaling Pathway (AID 357; active = well fitted curve in either direction with a large enough effect, not every such curve was filed as active;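 note: ME-180 reporter cells stimulated with EGF at its EC50 level; % is set by controls: 0 for no effect and ±100 for the full control effect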). The conditions noted are these: ME-180 (cervical carcinoma) AP-1-bla reporter, EGF-induced, beta-lactamase ratio, 5 h; at 7.69 µM (top of the series) unless noted. The method, boiled down: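 Modulation of EGF-driven AP-1 transcription was assessed with a beta-lactamase reporter in ME-180 cells. Compound and EC50 EGF were co-incubated 5 hours at 37 °C before 2.5-hour CCF4 loading at room temperature and dual-emission reading.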

A short description of assay [2]: NFAT Signaling Pathway (AID 444; active = well fitted curve in either direction with a large enough effect, not every such curve was filed as active;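 note: carbachol stimulus at about its EC50 of 1 µM final; % is set by controls: 0 for no effect and ±100 for the full control effect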). The following applies: Jurkat NFAT-bla M1, carbachol, beta-lactamase ratio, 5 h; at 7.69 µM (top of the series) unless noted. The method, boiled down:
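Read-out: CCF4 FRET ratio (460 nm/530 nm) after 1 h RT dye loading, used for %activity and AC50 from titration series. Cells: Jurkat NFAT-β-lactamase/M1 line, treated with compound plus 1 uM carbachol for 5 h, 37 °C.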

The target of assay [3] is Glucocorticoid receptor (Homo sapiens) (UniProt P04150). In words: GR-GFP Redistribution (AID 450;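 active = compounds whose dose series gives a full or clear partial fitted curve of increased nuclear translocation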; note: potency is the fitted concentration of half-maximal effect). The following applies: U2OS GR-GFP nuclear translocation, laser cytometry, 2 h.
For assay [4] the target is unchanged. In words: GR-EFC Redistribution (AID 451; calls by dose curve; note: potency is the fitted concentration of half-maximal effect). The following applies: CHO-K1 GR-EFC translocation, beta-gal luminescence, 2 h. The gist of the method:
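Translocation of GR-ED fusion to nuclear EA restores b-gal, read by luminescence after 1 h room-temperature detection. Engineered CHO-K1 biosensor cells, 1,000/well, exposed 2 h at 37 C to titrations up to 46 uM final.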

Assay [5] has as its target Mitogen-activated protein kinase 10 (Mus musculus) (UniProt Q61831). In words: JNK3 AlphaScreen Assay (AID 530; active = well fitted curve in either direction with a large enough effect, not every such curve was filed as active;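 note: kinase came from lysate of stimulated human HepG2 cells; signal reports phosphorylation of biotinylated GST-cJun 1-79 at Ser73 with 10 µM ATP; % is set by controls: 0 for no effect and ±100 for the full control effect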). The gist of the method: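 Compound titrations were preincubated 15 minutes at room temperature with substrate, antibody and pre-activated JNK3-containing HepG2 lysate. Reactions were started with 10 uM ATP and stopped with EDTA-containing bead buffer for AlphaScreen detection.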

In assay [6] the target is Ubiquitin carboxyl-terminal hydrolase 1 (Homo sapiens) (UniProt O94782). Put plainly: Inhibitors of USP1/UAF1: Pilot qHTS (AID 504865).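 Note: rhodamine fluorescence freed from ubiquitin-rhodamine substrate followed over time; top concentration of the series differs between compounds; % is set by controls: 0 for no effect and ±100 for the full control effect; nearly all actives have a fitted effect of over 35% in size.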 The method, boiled down:
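1nM USP1/UAF1 + cpd, 15 min RT; start w/ Ub-Rho 150nM final; kinetic FL 480/540 nm, 6 reads q60 s. Buffer 50mM HEPES pH 7.8, 0.5mM EDTA, 1mM TCEP, 0.01% Tween-20, 0.1 mg/ml BSA.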

A short description of assay [7]: Viability counterscreen for antagonist of constitutive androstane receptor (CAR) against the NCATS DSHEA and TCM libraries (AID 1794837).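 Note: compound exposure lasted 24 h before viability reading; 0% is about no effect.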 The method, boiled down: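 Cell viability, CellTiter-Fluor, Ex/Em 405/540 nm, 1 h at 37C. HepG2-CYP2B6-hCAR, 2,500 cells/well; cpds + CITCO 48 uM final (antagonist mode), 24 h, 37C/5% CO2.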
Background: Counterscreens check selectivity or assay interference.

Assay [8] in a line: Viability counterscreen for agonist of constitutive androstane receptor (CAR) against the NCATS DSHEA and TCM libraries (AID 1794838). Note: 0% is about no effect. The method, boiled down:
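Viability by CellTiter-Fluor fluorescence, 405/540 nm, after 1 h at 37C. HepG2-CYP2B6-hCAR cells were exposed 24 h to test substances in presence of 0.75 uM PK11195 (final).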

The target in assay [9] is Nuclear receptor subfamily 1 group I member 3 (Homo sapiens) (UniProt Q14994). Put plainly: Primary qHTS for agonist of constitutive androstane receptor (CAR) against the NCATS DSHEA and TCM libraries (AID 1794839).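 Note: HepG2 cells expressing human CAR with a CYP2B6 reporter plus PK11195 antagonist; 0% is about no effect.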 The method, boiled down:
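Luminescence from ONE-Glo luciferase was the agonist read-out in HepG2-CYP2B6-hCAR cells exposed 24 h to test substances. Wells also held the CAR antagonist PK11195 at 0.75 µM final. Viability was by CellTiter-Fluor fluorescence.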
In general terms: In qHTS, concentration-response curves come from the screen itself.

The nature of assay [10]: HepG2 viability counterscreen (readout 2: ATP content) against the NCATS DSHEA and TCM libraries (AID 1794840). Note: 0% is about no effect. The method, boiled down:
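1,000 HepG2 cells/well, 4 h attach; compounds ~24 h, 37C/5% CO2. Readout 1: GF-AFC 25 uM final, 30 min, fluorescence 380/510 nm. Readout 2: CellTiter-Glo, 30 min RT, luminescence.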

In assay [11] the target is Cytochrome P450 3A4 (Homo sapiens) (UniProt P08684). In words: qHTS for inhibitors of CYP3A4 against the NCATS DSHEA and TCM libraries (AID 1919971).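 For activity change, negative = inhibition: % is set by controls: 0 for no effect and ±100 for the full control effect; inhibition lowers luminescence from luciferin made by CYP3A4.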 Note: potency is the fitted concentration of half-maximal effect. The gist of the method:
(§1)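 Luminescent P450-Glo format: compounds preincubated 15 min with enzyme and luciferin substrate, reaction run 30-45 min after NADPH regeneration solution. Intraplate controls: ketoconazole for CYP3A4 and CYP2C19, sulfaphenazole for CYP2C9.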

Assay [12] addresses Cytochrome P450 2D6 (Homo sapiens) (UniProt P10635). In words: qHTS for inhibitors of CYP2D6 against the NCATS DSHEA and TCM libraries (AID 1919972). Note: potency is the fitted concentration of half-maximal effect. The method, boiled down:
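Luminescent P450-Glo read-out of CYP2D6 turnover of a luciferin substrate after NADPH-driven reaction of 30-45 min at room temperature. Compounds were first preincubated 15 min with enzyme at titrated concentrations; quinidine was the intraplate control.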

Assay [13] concerns the target Cytochrome P450 2C9 (Homo sapiens) (UniProt P11712). In words: qHTS for inhibitors of CYP2C9 against the NCATS DSHEA and TCM libraries (AID 1919973). Note: potency is the fitted concentration of half-maximal effect. The gist of the method:
as §1

The target of assay [14] is Cytochrome P450 2C19 (Homo sapiens) (UniProt P33261). In words: qHTS for inhibitors of CYP2C19 against the NCATS DSHEA and TCM libraries (AID 1919974).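 Note: luminescence from luciferin released by CYP2C19 oxidation of a pro-luciferin substrate.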 Note: potency is the fitted concentration of half-maximal effect. The gist of the method: as §1
Assay [15] is described as follows: KB-3-1 P-gp reporter qHTS against the NCATS DSHEA and TCM libraries (AID 1919975). Note: 0% is about no effect. The gist of the method:
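CellTiter-Glo luminescence viability readout; KB-3-1 parental cells, 500/well, attached ~4 h, then compound for ~72 h, 37C, 5% CO2. Bortezomib intraplate control.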

For assay [16], the target named is Cytochrome P450 1A2 (Homo sapiens) (UniProt P05177). In words: qHTS for inhibitors of CYPIA2 against the NCATS DSHEA and TCM libraries (AID 1919976).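 Note: light from luciferin formed by CYP1A2 from a pro-luciferin substrate; % is set by controls: 0 for no effect and ±100 for the full control effect.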 The method, boiled down: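 Human CYP1A2 with pro-luciferin substrate (typically 100 mM KPO4), 15 min preincubation with compound, then 1x NADPH regeneration for 30-45 min at room temperature in the dark. Luciferin quantified by luciferase luminescence; furafylline intraplate control.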

For assay [17], the target named is Nuclear receptor subfamily 1 group I member 2 (Homo sapiens) (UniProt O75469). In words: Dual reporter qHTS for agonist of Pregnane X Receptor (hPXR) against the NCATS DSHEA and TCM libraries: Luminescence readout (AID 1920059). Note: 0% is about no effect. The method, boiled down: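 Luminescent PXR reporter read (ONE-Glo) after a CellTiter-Fluor viability read, following 24 h, 37C treatment of HepG2 cells stably carrying hPXR-Luc.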

Assay [18] has the same target. In words: Dual reporter qHTS for antagonist of Pregnane X Receptor (hPXR) against the NCATS DSHEA and TCM libraries: Luminescence Readout (AID 1920060). Note: 0% is about no effect. The method, boiled down: (§2)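 Rifampicin-stimulated (2 uM final) hPXR-luciferase HepG2 cells were treated for 24 h with DSNP/TCM substances. Viability came from CellTiter-Fluor fluorescence, reporter activity from ONE-Glo luminescence.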

Assay [19] can be described thus: Dual reporter qHTS for antagonist of Pregnane X Receptor (hPXR) against the NCATS DSHEA and TCM libraries: Fluorescence Readout (AID 1920061). Note: 0% is about no effect. The gist of the method:
as §2

Assay [20] can be described thus: qHTS Counterscreen for compound interference against the NCATS DSHEA and TCM libraries (AID 1919978).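 Note: compounds preincubated with 1 µM D-luciferin or buffer before detection reagent; % of control where 0% means no effect.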 The conditions noted are these: firefly luciferase detection reagent interference, luminescence. The gist of the method:
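Luminescence counterscreen for detection-kit interference: compounds at 19.5 nM–39.8 uM final, 15 min RT with 1 uM D-luciferin or buffer only; detection reagent added, 30 min RT, then read.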

A number with no mark means an inactive call. Records with an inconclusive call do not appear. Calls of active or inactive are those of the source. Unless noted, calls come from the whole dose curve; as a rule, active = well fitted curve in the direction sought with a large enough effect; inconclusive = small, poorly fitted or top-dose-only effect, or another doubt; inactive = no such curve, though single readings can be large; an effect the other way counts as inactive or inconclusive.

Sequence of Cytochrome P450 2D6 (Homo sapiens) (P10635 whole entry, looked up): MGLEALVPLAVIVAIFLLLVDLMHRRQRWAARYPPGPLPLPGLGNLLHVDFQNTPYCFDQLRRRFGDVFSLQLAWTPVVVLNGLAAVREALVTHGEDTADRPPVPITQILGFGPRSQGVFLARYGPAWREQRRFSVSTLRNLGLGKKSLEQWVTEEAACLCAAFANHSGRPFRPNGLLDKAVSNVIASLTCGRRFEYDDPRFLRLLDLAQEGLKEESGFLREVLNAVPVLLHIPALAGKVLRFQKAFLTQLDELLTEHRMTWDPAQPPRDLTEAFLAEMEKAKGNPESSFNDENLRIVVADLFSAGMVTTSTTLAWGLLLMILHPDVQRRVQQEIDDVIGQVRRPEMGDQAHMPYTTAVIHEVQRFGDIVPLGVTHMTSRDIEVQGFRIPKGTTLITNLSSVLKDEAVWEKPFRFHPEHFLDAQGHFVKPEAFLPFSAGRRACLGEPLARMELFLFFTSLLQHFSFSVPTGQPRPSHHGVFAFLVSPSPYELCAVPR
Sequence of Ubiquitin carboxyl-terminal hydrolase 1 (Homo sapiens) (O94782 whole entry, looked up): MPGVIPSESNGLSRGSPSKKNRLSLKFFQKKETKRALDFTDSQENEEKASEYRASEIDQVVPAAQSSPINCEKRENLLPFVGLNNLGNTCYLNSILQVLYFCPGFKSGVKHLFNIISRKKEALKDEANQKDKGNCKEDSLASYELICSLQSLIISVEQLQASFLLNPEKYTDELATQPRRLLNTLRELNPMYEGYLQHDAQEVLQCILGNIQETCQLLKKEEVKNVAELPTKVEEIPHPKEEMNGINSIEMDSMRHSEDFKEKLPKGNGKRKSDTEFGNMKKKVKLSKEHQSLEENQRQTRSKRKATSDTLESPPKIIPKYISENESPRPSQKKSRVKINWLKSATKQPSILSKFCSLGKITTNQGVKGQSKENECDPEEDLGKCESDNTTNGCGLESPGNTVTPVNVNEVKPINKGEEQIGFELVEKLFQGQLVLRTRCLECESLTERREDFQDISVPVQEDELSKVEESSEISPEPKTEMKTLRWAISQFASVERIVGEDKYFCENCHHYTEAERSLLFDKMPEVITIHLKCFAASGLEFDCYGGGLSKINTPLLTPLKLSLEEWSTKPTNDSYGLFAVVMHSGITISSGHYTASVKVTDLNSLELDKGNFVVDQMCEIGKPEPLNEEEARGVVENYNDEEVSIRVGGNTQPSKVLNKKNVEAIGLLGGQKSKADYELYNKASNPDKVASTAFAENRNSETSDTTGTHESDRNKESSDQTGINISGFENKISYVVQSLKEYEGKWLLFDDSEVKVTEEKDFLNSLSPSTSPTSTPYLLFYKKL
Sequence of Nuclear receptor subfamily 1 group I member 3 (Homo sapiens) (Q14994 whole entry, looked up): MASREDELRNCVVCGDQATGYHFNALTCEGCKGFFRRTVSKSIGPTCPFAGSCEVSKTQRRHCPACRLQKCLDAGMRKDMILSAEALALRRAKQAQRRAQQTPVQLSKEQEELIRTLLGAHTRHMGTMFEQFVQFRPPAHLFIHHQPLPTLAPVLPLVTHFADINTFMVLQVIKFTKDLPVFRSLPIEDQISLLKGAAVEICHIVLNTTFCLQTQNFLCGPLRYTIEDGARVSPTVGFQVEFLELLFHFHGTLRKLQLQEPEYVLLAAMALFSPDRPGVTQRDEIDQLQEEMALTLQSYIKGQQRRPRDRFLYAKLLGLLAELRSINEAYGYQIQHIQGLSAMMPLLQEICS
Sequence of Cytochrome P450 3A4 (Homo sapiens) (P08684 whole entry, looked up): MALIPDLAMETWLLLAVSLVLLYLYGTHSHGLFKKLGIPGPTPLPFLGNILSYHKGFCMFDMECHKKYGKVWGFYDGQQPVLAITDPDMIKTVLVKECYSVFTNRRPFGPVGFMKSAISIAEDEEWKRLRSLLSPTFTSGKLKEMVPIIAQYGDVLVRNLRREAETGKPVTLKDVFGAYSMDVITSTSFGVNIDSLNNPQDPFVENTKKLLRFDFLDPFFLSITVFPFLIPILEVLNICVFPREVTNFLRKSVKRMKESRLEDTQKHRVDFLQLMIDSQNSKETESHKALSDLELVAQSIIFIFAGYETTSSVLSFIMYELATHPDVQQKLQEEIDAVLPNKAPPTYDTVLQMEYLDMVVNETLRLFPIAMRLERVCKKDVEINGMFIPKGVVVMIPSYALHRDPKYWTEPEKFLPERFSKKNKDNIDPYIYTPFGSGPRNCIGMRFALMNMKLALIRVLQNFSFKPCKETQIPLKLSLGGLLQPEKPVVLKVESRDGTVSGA
Sequence of Cytochrome P450 2C19 (Homo sapiens) (P33261 whole entry, looked up): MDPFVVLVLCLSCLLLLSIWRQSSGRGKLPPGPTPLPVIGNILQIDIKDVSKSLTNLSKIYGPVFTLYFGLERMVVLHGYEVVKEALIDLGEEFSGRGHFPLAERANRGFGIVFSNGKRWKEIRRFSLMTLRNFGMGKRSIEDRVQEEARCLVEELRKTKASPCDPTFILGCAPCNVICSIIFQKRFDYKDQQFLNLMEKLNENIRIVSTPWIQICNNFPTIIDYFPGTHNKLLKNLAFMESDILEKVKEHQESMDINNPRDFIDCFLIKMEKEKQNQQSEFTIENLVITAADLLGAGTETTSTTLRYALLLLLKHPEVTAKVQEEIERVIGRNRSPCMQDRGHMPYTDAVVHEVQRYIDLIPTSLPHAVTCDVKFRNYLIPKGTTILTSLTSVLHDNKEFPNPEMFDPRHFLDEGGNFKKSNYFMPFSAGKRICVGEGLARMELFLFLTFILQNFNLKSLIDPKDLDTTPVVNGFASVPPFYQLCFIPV
Sequence of Glucocorticoid receptor (Homo sapiens) (P04150 whole entry, looked up): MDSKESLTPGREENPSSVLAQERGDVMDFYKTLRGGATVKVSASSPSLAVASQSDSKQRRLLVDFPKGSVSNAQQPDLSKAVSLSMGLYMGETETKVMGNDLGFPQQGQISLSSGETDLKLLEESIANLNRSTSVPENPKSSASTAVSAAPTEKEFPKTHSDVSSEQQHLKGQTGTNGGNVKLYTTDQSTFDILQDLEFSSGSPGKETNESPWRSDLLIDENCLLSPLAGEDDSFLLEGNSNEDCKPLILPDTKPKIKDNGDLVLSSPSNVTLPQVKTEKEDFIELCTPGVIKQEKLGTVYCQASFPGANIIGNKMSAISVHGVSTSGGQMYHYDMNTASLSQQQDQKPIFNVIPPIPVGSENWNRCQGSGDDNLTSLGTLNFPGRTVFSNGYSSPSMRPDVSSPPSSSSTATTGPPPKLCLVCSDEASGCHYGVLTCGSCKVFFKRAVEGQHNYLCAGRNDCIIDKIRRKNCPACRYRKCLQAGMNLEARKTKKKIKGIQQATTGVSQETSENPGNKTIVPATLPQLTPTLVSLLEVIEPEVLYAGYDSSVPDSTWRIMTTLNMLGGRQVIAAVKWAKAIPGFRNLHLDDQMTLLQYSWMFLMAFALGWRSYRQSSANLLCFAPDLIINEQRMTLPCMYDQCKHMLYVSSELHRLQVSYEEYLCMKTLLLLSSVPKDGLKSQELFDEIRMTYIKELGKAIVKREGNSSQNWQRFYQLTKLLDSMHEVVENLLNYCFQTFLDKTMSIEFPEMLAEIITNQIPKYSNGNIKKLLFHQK
Sequence of Cytochrome P450 2C9 (Homo sapiens) (P11712 whole entry, looked up): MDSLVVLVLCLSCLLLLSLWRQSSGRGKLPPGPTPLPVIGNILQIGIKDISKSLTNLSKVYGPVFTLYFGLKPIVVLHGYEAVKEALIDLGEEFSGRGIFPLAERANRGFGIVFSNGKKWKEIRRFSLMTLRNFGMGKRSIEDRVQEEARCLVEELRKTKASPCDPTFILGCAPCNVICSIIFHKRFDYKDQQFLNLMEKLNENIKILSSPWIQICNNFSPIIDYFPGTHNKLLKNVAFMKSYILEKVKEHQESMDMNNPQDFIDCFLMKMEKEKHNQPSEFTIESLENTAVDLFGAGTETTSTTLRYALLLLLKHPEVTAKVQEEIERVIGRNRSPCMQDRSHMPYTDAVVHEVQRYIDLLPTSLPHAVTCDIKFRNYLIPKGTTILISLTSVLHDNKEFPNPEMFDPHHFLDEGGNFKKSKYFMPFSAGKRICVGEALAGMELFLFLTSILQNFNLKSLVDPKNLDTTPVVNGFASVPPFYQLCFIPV
Sequence of Nuclear receptor subfamily 1 group I member 2 (Homo sapiens) (O75469 whole entry, looked up): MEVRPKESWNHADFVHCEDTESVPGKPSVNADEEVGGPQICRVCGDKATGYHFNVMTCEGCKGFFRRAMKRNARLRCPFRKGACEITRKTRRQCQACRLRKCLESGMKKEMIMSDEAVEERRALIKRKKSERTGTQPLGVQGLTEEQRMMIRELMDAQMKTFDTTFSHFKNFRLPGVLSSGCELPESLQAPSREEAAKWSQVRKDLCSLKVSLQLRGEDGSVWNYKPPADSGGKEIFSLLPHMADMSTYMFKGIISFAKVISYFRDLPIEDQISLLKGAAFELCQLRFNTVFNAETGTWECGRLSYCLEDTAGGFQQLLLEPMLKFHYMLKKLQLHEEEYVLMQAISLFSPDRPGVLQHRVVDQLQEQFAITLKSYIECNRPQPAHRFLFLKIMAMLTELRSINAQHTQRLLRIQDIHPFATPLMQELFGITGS
Sequence of Cytochrome P450 1A2 (Homo sapiens) (P05177 whole entry, looked up): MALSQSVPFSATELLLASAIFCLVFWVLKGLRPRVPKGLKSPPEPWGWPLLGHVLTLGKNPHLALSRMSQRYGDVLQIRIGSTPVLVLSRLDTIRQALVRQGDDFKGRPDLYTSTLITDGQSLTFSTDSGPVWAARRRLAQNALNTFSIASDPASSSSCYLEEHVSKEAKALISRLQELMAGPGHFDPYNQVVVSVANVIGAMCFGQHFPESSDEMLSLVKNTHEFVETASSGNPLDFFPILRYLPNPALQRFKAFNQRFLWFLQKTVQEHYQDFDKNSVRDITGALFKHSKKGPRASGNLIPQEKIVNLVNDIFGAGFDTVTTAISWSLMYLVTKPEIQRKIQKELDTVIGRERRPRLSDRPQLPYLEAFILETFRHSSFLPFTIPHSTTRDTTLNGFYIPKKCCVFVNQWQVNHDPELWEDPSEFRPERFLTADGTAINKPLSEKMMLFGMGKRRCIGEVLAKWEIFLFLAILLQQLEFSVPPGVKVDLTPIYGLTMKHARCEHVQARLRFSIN

Turning to `COc1ccccc1CNc1ncncc1-c1ccccc1Cl`, the activity change, negative = inhibition in [1] was -2.69%; in [2] it was -21.7%. The Potency in [3] and in [4] was over 46 µM throughout. Besides, the Potency entry in assay [5] and in [6] was “inactive” throughout.

With `CN1CCN(c2ncnc3ccc(-c4cccc(C#N)c4)cc23)CC1`, the results for the activity change, negative = inhibition in assay [1] and in [2] were -0.311% and -4.66%, respectively. The Potency in assay [3] and in assay [4] was over 46 µM in each case. The Potency result in assay [5] and in assay [6] was “inactive” in each case.

For the compound `COc1ccc(-n2c(=O)c(CCc3ccccc3)nc3cnc(OC)nc32)cc1`, the activity change, negative = inhibition in assay [1] is -14.2%; in [2] it was 0.705%. Besides, the results for the Potency in assay [3] and in [4] were over 9.22 µM and over 46 µM, respectively. Also, the Potency entry in assay [5] and in assay [6] was “inactive” in each case.

For the compound `COCCn1c(=O)c(CCc2ccccc2)nc2cnc(Oc3ccccc3)nc21`, the activity change, negative = inhibition in assay [1] is -27.4%; in assay [2] it was 7.7%. The Potency in [3] was over 9.22 µM; in assay [4] it was over 46 µM. Also, in [6], the Potency result was “inactive”.

Take `COc1ccccc1CNc1cc(-c2cccnc2)ncn1`: the results for the activity change, negative = inhibition in [1] and in assay [2] were -4.39% and -5.01%, respectively. The Potency in assay [3] and in assay [4] was over 46 µM in each case. Moreover, the Potency entry in assay [5] and in assay [6] was “inactive” each time.

Turning to `C=C1C[C@@]23CC[C@H]4[C@@](C)(CCC[C@@]4(C)C(=O)O[C@@H]4O[C@H](CO)[C@@H](O)[C@H](O)[C@H]4O)[C@@H]2CC[C@]1(O[C@@H]1O[C@H](CO)[C@@H](O)[C@H](O[C@@H]2O[C@H](CO)[C@@H](O)[C@H](O)[C@H]2O)[C@H]1O[C@@H]1O[C@@H](C)[C@H](O)[C@@H](O)[C@H]1O)C3`, the call in assay [7], in assay [8], in assay [10], in assay [15], in assay [18] and in [19] was inactive. The Potency entry in assay [9], in assay [11], in [12], in [13], in assay [14] and in [16] was “inactive” in each case. Further, in assay [17], the Potency entry is “inactive”.

As for `CC(C)c1ccc(C=O)cc1`, the result in [7], in [8], in assay [10], in [15], in [18] and in assay [19] was inactive. Also, the Potency entry in assay [9], in [11], in assay [12], in [13], in assay [14] and in assay [16] was “inactive” each time. For the same compound, the Potency entry in assay [17] was “inactive”. Further, the max response in assay [20] is -3.36%.

In the case of `C=C(C)C(CC=C(C)C)CC12CC(CC=C(C)C)C(C)(C)C(CC=C(C)C)(C(=O)/C(=C(\O)c3ccc(O)c(O)c3)C1=O)C2=O` (configuration not stated), the compound was called inactive in assay [7], in assay [8], in assay [10], in assay [18] and in assay [19]. Further, in assay [9], the Potency entry is “inactive”. The Potency is 14.1 µM (active) in assay [11], 28.2 µM (active) in assay [12], 15.8 µM (active) in [13] and 25.1 µM (active) in assay [14].

Regarding `CCCCCC/C=C\CCCCCCCC(=O)O`, the compound was classed as inactive in assay [7], in assay [8], in [10], in assay [15], in assay [18] and in assay [19]. Also, the Potency result in [9], in assay [11], in assay [12], in [14] and in [17] was “inactive” in each case.
